Among the data in PMC8222333, “AsCas12a ultra nuclease facilitates the rapid generation of therapeutic cell medicines” are binding signal values, retold here.

Some targets named below: dAsCas12a S542R (Acidaminococcus sp., UniProt U2UMQ6 1-1307, S542R;D908A;E993A;D1235A); d-enCas12a (Acidaminococcus sp., UniProt U2UMQ6 1-1307, E174R;S542R;K548R;D908A;E993A;D1235A); d-enCas12a-Ultra (Acidaminococcus sp., UniProt U2UMQ6 1-1307, E174R;S542R;K548R;M537R;F870L;D908A;E993A;D1235A).
Common to all, as to assay: Spec-seq (native PAGE EMSA with sequencing of bound and unbound); 25 mM Tris-HCl pH 7.4, 150 mM KCl, 5 mM MgCl2, 10% glycerol, 1 mM DTT, 40 ng/uL salmon sperm DNA; 400 nM Cas12a, 480 nM crRNA, 50 nM library, 37 C 1 h; native PAGE at room temperature; high values mean tight binding
Holding throughout (conditions): protein: recombinant
(In general: A gel shift assay detects complexes by their altered migration in electrophoresis.)
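Note: relative affinity from the bound to unbound sequence frequency ratio in Spec-seq.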

B1: CAAC (dsDNA)
DNA 1: GCTATCTAGTGCTCAGTACGCACTGCAACAGGAAACTTCTGGCAGGACCAGGTCATGAGATCGGAAGAGCACACGTCTGAACTCCAGTCA
DNA 2: TGACTGGAGTTCAGACGTGTGCTCTTCCGATCTCATGACCTGGTCCTGCCAGAAGTTTCCTGTTGCAGTGCGTACTGAGCACTAGATAGC
RNA: AAUUUCUACUCUUGUAGAUAGGAAACUUCUGGCAGGACC
As to B1, the figures for the binding signal in the assay with dAsCas12a S542R, with d-enCas12a and with d-enCas12a-Ultra were -8.83 lnKA, -5.54 lnKA and -3.19 lnKA, respectively.

B2: CACG (dsDNA)
DNA 1: GCTATCTAGTGCTCAGTACGCACTGCACGAGGAAACTTCTGGCAGGACCAGGTCATGAGATCGGAAGAGCACACGTCTGAACTCCAGTCA
DNA 2: TGACTGGAGTTCAGACGTGTGCTCTTCCGATCTCATGACCTGGTCCTGCCAGAAGTTTCCTCGTGCAGTGCGTACTGAGCACTAGATAGC
RNA: AAUUUCUACUCUUGUAGAUAGGAAACUUCUGGCAGGACC
In the case of B2, the binding signal was -8.68 lnKA with dAsCas12a S542R, -4.44 lnKA with d-enCas12a and -1.41 lnKA with d-enCas12a-Ultra.

B3: CATT (dsDNA)
DNA 1: GCTATCTAGTGCTCAGTACGCACTGCATTAGGAAACTTCTGGCAGGACCAGGTCATGAGATCGGAAGAGCACACGTCTGAACTCCAGTCA
DNA 2: TGACTGGAGTTCAGACGTGTGCTCTTCCGATCTCATGACCTGGTCCTGCCAGAAGTTTCCTAATGCAGTGCGTACTGAGCACTAGATAGC
RNA: AAUUUCUACUCUUGUAGAUAGGAAACUUCUGGCAGGACC
For the molecule B3, the binding signal with dAsCas12a S542R was -8.56 lnKA; with d-enCas12a, -5.39 lnKA; in the assay with d-enCas12a-Ultra it was -2.95 lnKA.

B4: CCGA (dsDNA)
DNA 1: GCTATCTAGTGCTCAGTACGCACTGCCGAAGGAAACTTCTGGCAGGACCAGGTCATGAGATCGGAAGAGCACACGTCTGAACTCCAGTCA
DNA 2: TGACTGGAGTTCAGACGTGTGCTCTTCCGATCTCATGACCTGGTCCTGCCAGAAGTTTCCTTCGGCAGTGCGTACTGAGCACTAGATAGC
RNA: AAUUUCUACUCUUGUAGAUAGGAAACUUCUGGCAGGACC
Regarding B4, the binding signal with dAsCas12a S542R is -8.62 lnKA; in the assay with d-enCas12a, -5.74 lnKA; in the assay with d-enCas12a-Ultra it was -3.44 lnKA.

B5: CAAG (dsDNA)
DNA 1: GCTATCTAGTGCTCAGTACGCACTGCAAGAGGAAACTTCTGGCAGGACCAGGTCATGAGATCGGAAGAGCACACGTCTGAACTCCAGTCA
DNA 2: TGACTGGAGTTCAGACGTGTGCTCTTCCGATCTCATGACCTGGTCCTGCCAGAAGTTTCCTCTTGCAGTGCGTACTGAGCACTAGATAGC
RNA: AAUUUCUACUCUUGUAGAUAGGAAACUUCUGGCAGGACC
As to B5, the values for the binding signal with dAsCas12a S542R, in the assay with d-enCas12a and with d-enCas12a-Ultra were -8.58 lnKA, -5.75 lnKA and -3.48 lnKA, respectively.

B6: CAGT (dsDNA)
DNA 1: GCTATCTAGTGCTCAGTACGCACTGCAGTAGGAAACTTCTGGCAGGACCAGGTCATGAGATCGGAAGAGCACACGTCTGAACTCCAGTCA
DNA 2: TGACTGGAGTTCAGACGTGTGCTCTTCCGATCTCATGACCTGGTCCTGCCAGAAGTTTCCTACTGCAGTGCGTACTGAGCACTAGATAGC
RNA: AAUUUCUACUCUUGUAGAUAGGAAACUUCUGGCAGGACC
Regarding B6, the binding signal was -8.61 lnKA with dAsCas12a S542R, -5.67 lnKA with d-enCas12a and -3.37 lnKA with d-enCas12a-Ultra.

B7: CCAC (dsDNA)
DNA 1: GCTATCTAGTGCTCAGTACGCACTGCCACAGGAAACTTCTGGCAGGACCAGGTCATGAGATCGGAAGAGCACACGTCTGAACTCCAGTCA
DNA 2: TGACTGGAGTTCAGACGTGTGCTCTTCCGATCTCATGACCTGGTCCTGCCAGAAGTTTCCTGTGGCAGTGCGTACTGAGCACTAGATAGC
RNA: AAUUUCUACUCUUGUAGAUAGGAAACUUCUGGCAGGACC
As for B7, the binding signal in the assay with dAsCas12a S542R was -8.4 lnKA; with d-enCas12a, -5.65 lnKA; with d-enCas12a-Ultra, -3.37 lnKA.

B8: CAAT (dsDNA)
DNA 1: GCTATCTAGTGCTCAGTACGCACTGCAATAGGAAACTTCTGGCAGGACCAGGTCATGAGATCGGAAGAGCACACGTCTGAACTCCAGTCA
DNA 2: TGACTGGAGTTCAGACGTGTGCTCTTCCGATCTCATGACCTGGTCCTGCCAGAAGTTTCCTATTGCAGTGCGTACTGAGCACTAGATAGC
RNA: AAUUUCUACUCUUGUAGAUAGGAAACUUCUGGCAGGACC
With B8, the values for the binding signal with dAsCas12a S542R, with d-enCas12a and with d-enCas12a-Ultra were -8.59 lnKA, -5.72 lnKA and -3.43 lnKA, respectively.

B9: CACA (dsDNA)
DNA 1: GCTATCTAGTGCTCAGTACGCACTGCACAAGGAAACTTCTGGCAGGACCAGGTCATGAGATCGGAAGAGCACACGTCTGAACTCCAGTCA
DNA 2: TGACTGGAGTTCAGACGTGTGCTCTTCCGATCTCATGACCTGGTCCTGCCAGAAGTTTCCTTGTGCAGTGCGTACTGAGCACTAGATAGC
RNA: AAUUUCUACUCUUGUAGAUAGGAAACUUCUGGCAGGACC
Take B9: the binding signal with dAsCas12a S542R was -8.06 lnKA; with d-enCas12a it was -2.71 lnKA; with d-enCas12a-Ultra, -0.596 lnKA.

B10: CAGG (dsDNA)
DNA 1: GCTATCTAGTGCTCAGTACGCACTGCAGGAGGAAACTTCTGGCAGGACCAGGTCATGAGATCGGAAGAGCACACGTCTGAACTCCAGTCA
DNA 2: TGACTGGAGTTCAGACGTGTGCTCTTCCGATCTCATGACCTGGTCCTGCCAGAAGTTTCCTCCTGCAGTGCGTACTGAGCACTAGATAGC
RNA: AAUUUCUACUCUUGUAGAUAGGAAACUUCUGGCAGGACC
For the molecule B10, the binding signal with dAsCas12a S542R was -8.98 lnKA; with d-enCas12a, -5.82 lnKA; with d-enCas12a-Ultra, -3.56 lnKA.

B11: CACC (dsDNA)
DNA 1: GCTATCTAGTGCTCAGTACGCACTGCACCAGGAAACTTCTGGCAGGACCAGGTCATGAGATCGGAAGAGCACACGTCTGAACTCCAGTCA
DNA 2: TGACTGGAGTTCAGACGTGTGCTCTTCCGATCTCATGACCTGGTCCTGCCAGAAGTTTCCTGGTGCAGTGCGTACTGAGCACTAGATAGC
RNA: AAUUUCUACUCUUGUAGAUAGGAAACUUCUGGCAGGACC
Consider B11, for which the binding signal is -8.05 lnKA with dAsCas12a S542R, -1.94 lnKA with d-enCas12a and -0.454 lnKA with d-enCas12a-Ultra.

B12: CAGC (dsDNA)
DNA 1: GCTATCTAGTGCTCAGTACGCACTGCAGCAGGAAACTTCTGGCAGGACCAGGTCATGAGATCGGAAGAGCACACGTCTGAACTCCAGTCA
DNA 2: TGACTGGAGTTCAGACGTGTGCTCTTCCGATCTCATGACCTGGTCCTGCCAGAAGTTTCCTGCTGCAGTGCGTACTGAGCACTAGATAGC
RNA: AAUUUCUACUCUUGUAGAUAGGAAACUUCUGGCAGGACC
As for B12, the binding signal with dAsCas12a S542R was -8.95 lnKA; in the assay with d-enCas12a, -5.94 lnKA; with d-enCas12a-Ultra, -3.45 lnKA.

B13: CCAT (dsDNA)
DNA 1: GCTATCTAGTGCTCAGTACGCACTGCCATAGGAAACTTCTGGCAGGACCAGGTCATGAGATCGGAAGAGCACACGTCTGAACTCCAGTCA
DNA 2: TGACTGGAGTTCAGACGTGTGCTCTTCCGATCTCATGACCTGGTCCTGCCAGAAGTTTCCTATGGCAGTGCGTACTGAGCACTAGATAGC
RNA: AAUUUCUACUCUUGUAGAUAGGAAACUUCUGGCAGGACC
B13: the binding signal in the assay with dAsCas12a S542R is -8.87 lnKA; with d-enCas12a it was -5.81 lnKA; in the assay with d-enCas12a-Ultra it was -3.45 lnKA.

B14: CCCT (dsDNA)
DNA 1: GCTATCTAGTGCTCAGTACGCACTGCCCTAGGAAACTTCTGGCAGGACCAGGTCATGAGATCGGAAGAGCACACGTCTGAACTCCAGTCA
DNA 2: TGACTGGAGTTCAGACGTGTGCTCTTCCGATCTCATGACCTGGTCCTGCCAGAAGTTTCCTAGGGCAGTGCGTACTGAGCACTAGATAGC
RNA: AAUUUCUACUCUUGUAGAUAGGAAACUUCUGGCAGGACC
B14: the binding signal with dAsCas12a S542R was -7.57 lnKA; with d-enCas12a, -5.17 lnKA; with d-enCas12a-Ultra, -1.7 lnKA.

B15: CCAA (dsDNA)
DNA 1: GCTATCTAGTGCTCAGTACGCACTGCCAAAGGAAACTTCTGGCAGGACCAGGTCATGAGATCGGAAGAGCACACGTCTGAACTCCAGTCA
DNA 2: TGACTGGAGTTCAGACGTGTGCTCTTCCGATCTCATGACCTGGTCCTGCCAGAAGTTTCCTTTGGCAGTGCGTACTGAGCACTAGATAGC
RNA: AAUUUCUACUCUUGUAGAUAGGAAACUUCUGGCAGGACC
Take B15: the binding signal is -8.66 lnKA with dAsCas12a S542R, -5.83 lnKA with d-enCas12a and -3.39 lnKA in the assay with d-enCas12a-Ultra.

B16: CAGA (dsDNA)
DNA 1: GCTATCTAGTGCTCAGTACGCACTGCAGAAGGAAACTTCTGGCAGGACCAGGTCATGAGATCGGAAGAGCACACGTCTGAACTCCAGTCA
DNA 2: TGACTGGAGTTCAGACGTGTGCTCTTCCGATCTCATGACCTGGTCCTGCCAGAAGTTTCCTTCTGCAGTGCGTACTGAGCACTAGATAGC
RNA: AAUUUCUACUCUUGUAGAUAGGAAACUUCUGGCAGGACC
For the molecule B16, the figures for the binding signal with dAsCas12a S542R, with d-enCas12a and with d-enCas12a-Ultra were -8.93 lnKA, -5.81 lnKA and -3.41 lnKA, respectively.

B17: CCAG (dsDNA)
DNA 1: GCTATCTAGTGCTCAGTACGCACTGCCAGAGGAAACTTCTGGCAGGACCAGGTCATGAGATCGGAAGAGCACACGTCTGAACTCCAGTCA
DNA 2: TGACTGGAGTTCAGACGTGTGCTCTTCCGATCTCATGACCTGGTCCTGCCAGAAGTTTCCTCTGGCAGTGCGTACTGAGCACTAGATAGC
RNA: AAUUUCUACUCUUGUAGAUAGGAAACUUCUGGCAGGACC
Take B17: the values for the binding signal in the assay with dAsCas12a S542R, with d-enCas12a and with d-enCas12a-Ultra were -8.95 lnKA, -5.72 lnKA and -3.45 lnKA, respectively.
